# Results reported in a collection of fitness landscapes (doi:10.1016/j.celrep.2020.107928).
# Whole data set: some 81,000 sequences, median “one-hybrid fitness for binding parS DNA” near -0.17, cut for the highest 2% near 0.51. The sample holds the highest values, similar sequences and a random draw of the others, so the mix is not that of the screen.
# B1: Caulobacter ParB omega fusion; a variant is named by its letters at X, in order, B8GW30 (parent)
# chain: MESVVVGEPGMSEGRRGLGRGLSALLGEVDAAPAQAPGEQLGGSREAPIEILQRNPDQPRRTFREEDLEDLSNSIREKGVLQPILVRPSPDTAGEYQIVAGERAWRAAQRAGLKTVPIMVRELDDLAVLEIGIIENVQRADLNVLEEALSYKVLMEKFERTQENIAQTIGKSXSHVANXMRLLXLPDEVQSYLVSGELTAXHARAIAAAADPVALAKQIIEGGLSVRETEALARKAPNLSAGKSKGGRPPRVKDTDTQALESDLSSVLGLDVSIDHRGSTGTLTITYATLEQLDDLCNRLTRGI
# Variants of: B1
# Test: one-hybrid fitness for binding parS DNA (scaled: cognate 1, non-cognate 0); higher = stronger binding
# Conditions: with parS DNA site
# How it was run: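 Pre- and post-selection plasmids were Illumina-sequenced, three replicate libraries were pooled, and any variant with under 10 reads was removed. The libraries were Caulobacter ParB with four specificity codons randomised, selected in E. coli USO through a HIS3 reporter whose site is 19 bp from the promoter. Cells grew 48 hours at 37°C on M9 without histidine, with 0.1 mM IPTG and 5 mM 3-AT. Fitness is the log change in variant-to-wild-type read ratio, rescaled against cognate and non-cognate.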
row,Variant,one-hybrid fitness for binding parS DNA
1,RPAA,≤ 0.2
2,EFAA,≤ 0.2
3,RGAA,0.32
4,RWAA,0.378
5,RCAA,0.596
6,RDAA,≤ 0.2
7,RFFA,0.492
8,QVSF,≤ 0.2
9,LAKQ,≤ 0.2
10,WWDC,≤ 0.2
11,RWHK,≤ 0.2
12,RQAD,≤ 0.2
13,RQAN,0.419
14,RQFR,≤ 0.2
15,RQFQ,≤ 0.2
16,RQAT,0.884
17,RQFT,0.759
18,MIFS,≤ 0.2
19,SNTE,≤ 0.2
20,YHPR,≤ 0.2
21,RCGL,≤ 0.2
22,LEEV,≤ 0.2
23,SVPL,≤ 0.2
24,GMVS,≤ 0.2
25,QIKS,≤ 0.2

row,Variant,one-hybrid fitness for binding parS DNA
1,RGWT,0.388
2,RMWN,0.43
3,RDWT,≤ 0.2
4,REWT,≤ 0.2
5,RCWT,0.908
6,RMWH,0.231
7,RSWT,0.756
8,RPWT,≤ 0.2
9,RMWT,0.904
10,TNVG,≤ 0.2
11,AFWR,≤ 0.2
12,TISC,≤ 0.2
13,RCEF,≤ 0.2
14,RCFS,1.03
15,RSFP,≤ 0.2
16,RSFS,1.01
17,RSFD,≤ 0.2
18,RCFD,≤ 0.2
19,RPFS,≤ 0.2
20,QAPG,≤ 0.2
21,YKDR,≤ 0.2
22,IDIG,≤ 0.2
23,RRSG,0.711
24,RRYR,≤ 0.2
25,RRGY,0.361

row,Variant,one-hybrid fitness for binding parS DNA
1,RRCN,0.452
2,RRGF,≤ 0.2
3,DRSG,≤ 0.2
4,RRYK,≤ 0.2
5,RRYG,0.769
6,RRCG,0.758
7,RRSY,0.46
8,RRCR,≤ 0.2
9,RRGG,0.698
10,QRNI,≤ 0.2
11,RLLW,0.241
12,FRGV,≤ 0.2
13,TALQ,≤ 0.2
14,TKKR,≤ 0.2
15,PENA,≤ 0.2
16,HIPD,≤ 0.2
17,EYSL,≤ 0.2
18,NRRG,≤ 0.2
19,RRQY,0.441
20,RRRG,0.706
21,RRDG,0.888
22,RRQQ,≤ 0.2
23,RRQG,0.727
24,RRNG,0.704
25,DRRG,≤ 0.2

row,Variant,one-hybrid fitness for binding parS DNA
1,RRNE,≤ 0.2
2,NRNG,≤ 0.2
3,DRDG,≤ 0.2
4,YVYG,≤ 0.2
5,RGYW,≤ 0.2
6,HTNV,≤ 0.2
7,TDNV,≤ 0.2
8,ASRA,≤ 0.2
9,KASS,≤ 0.2
10,EPDT,≤ 0.2
11,GAHV,≤ 0.2
12,SLDA,≤ 0.2
13,LSDS,≤ 0.2
14,IIGF,≤ 0.2
15,RRLK,≤ 0.2
16,RRHG,0.72
17,RRHY,0.446
18,RRLG,0.794
19,RRLR,≤ 0.2
20,RRHM,0.424
21,PSWH,≤ 0.2
22,LPFA,0.253
23,KMLG,≤ 0.2
